# Reference: PubChem BioAssay (Tox21)
# Several values for one entry are separate records, joined by “and”; a condition that tells them apart may be missing. Equal values may be shown once. Inconclusive results are not listed. Values without a mark were called inactive. Activity calls are given as the source filed them. Calls follow the shape of the dose curve; as a rule, active = well fitted curve in the direction sought with a large enough effect in the repeat runs; inconclusive = weak or mixed curves; inactive = no such curve, though single readings can be large; an effect the other way counts as inactive or inconclusive.
# How the values were obtained:
# [1] = target: Voltage-gated inwardly rectifying potassium channel KCNH2 (Homo sapiens) (UniProt Q12809); test: Human Ether-a-go-go-Related Gene (hERG) channel small molecule antagonists: fluorescence cell-based qHTS assay (AID 1671200);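 as to activity change, negative = inhibition: hERG-expressing U2OS cells given a thallium stimulus after FluxOR II dye loading; series mostly up to about 77 µM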
# Procedure, shortened: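 First, 1000 cells per well are seeded and cultured overnight at 37 C. Next, FluxOR II dye is loaded for 1 h at room temperature, protected from light. After 10 more minutes, stimulus is added and fluorescence is read.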
# [2] = target: Cytochrome P450 1A2 (Homo sapiens) (UniProt P05177); test: Cytochrome P450 Family 1 Subfamily A Member 2 (CYP1A2) small molecule antagonists: luciferase reporter qHTS assay (AID 1671199); as to activity change, negative = inhibition: series mostly up to about 120 µM
# Procedure, shortened: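 P450-Glo CYP1A2, 1536-well qHTS: enzyme/proluciferin substrate + cpd (DMSO), 10 min RT; NADPH regen, 1 h RT; detection reagent, 20 min; luminescence, RLU.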
# [3] = target: Cytochrome P450 3A4 (Homo sapiens) (UniProt P08684); test: Cytochrome P450 Family 3 Subfamily A Member 4 (CYP3A4) small molecule antagonists: luciferase reporter qHTS assay (AID 1671201); as to activity change, negative = inhibition: series mostly up to about 120 µM
# Procedure, shortened: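 Enzyme and proluciferin substrate are mixed with test chemicals for 10 min, then NADPH regeneration system drives turnover for 1 h at room temperature. A detection reagent halts the reaction; luminescence after 20 min gives relative activity.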
# % is scaled to controls: 0 for no effect and ±100 for the full control effect; potency is read from the fitted curve at half-maximal effect.
# Also: nearly all actives have a fitted effect of over 50% in size.
# Chain of Cytochrome P450 3A4 (Homo sapiens) (P08684 whole entry, looked up): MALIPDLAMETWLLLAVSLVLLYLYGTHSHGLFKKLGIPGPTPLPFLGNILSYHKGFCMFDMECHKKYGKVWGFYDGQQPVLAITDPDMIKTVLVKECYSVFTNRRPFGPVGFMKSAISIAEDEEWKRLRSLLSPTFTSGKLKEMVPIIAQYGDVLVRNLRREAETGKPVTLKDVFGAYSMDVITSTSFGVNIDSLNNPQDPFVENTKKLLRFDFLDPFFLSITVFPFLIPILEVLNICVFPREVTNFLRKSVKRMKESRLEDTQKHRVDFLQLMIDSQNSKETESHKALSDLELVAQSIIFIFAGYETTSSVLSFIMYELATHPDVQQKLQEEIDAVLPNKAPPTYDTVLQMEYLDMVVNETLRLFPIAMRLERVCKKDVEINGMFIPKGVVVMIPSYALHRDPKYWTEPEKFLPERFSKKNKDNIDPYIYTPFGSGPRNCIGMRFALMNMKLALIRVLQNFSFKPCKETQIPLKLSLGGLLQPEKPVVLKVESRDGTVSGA
# Chain of Voltage-gated inwardly rectifying potassium channel KCNH2 (Homo sapiens) (Q12809 whole entry, looked up): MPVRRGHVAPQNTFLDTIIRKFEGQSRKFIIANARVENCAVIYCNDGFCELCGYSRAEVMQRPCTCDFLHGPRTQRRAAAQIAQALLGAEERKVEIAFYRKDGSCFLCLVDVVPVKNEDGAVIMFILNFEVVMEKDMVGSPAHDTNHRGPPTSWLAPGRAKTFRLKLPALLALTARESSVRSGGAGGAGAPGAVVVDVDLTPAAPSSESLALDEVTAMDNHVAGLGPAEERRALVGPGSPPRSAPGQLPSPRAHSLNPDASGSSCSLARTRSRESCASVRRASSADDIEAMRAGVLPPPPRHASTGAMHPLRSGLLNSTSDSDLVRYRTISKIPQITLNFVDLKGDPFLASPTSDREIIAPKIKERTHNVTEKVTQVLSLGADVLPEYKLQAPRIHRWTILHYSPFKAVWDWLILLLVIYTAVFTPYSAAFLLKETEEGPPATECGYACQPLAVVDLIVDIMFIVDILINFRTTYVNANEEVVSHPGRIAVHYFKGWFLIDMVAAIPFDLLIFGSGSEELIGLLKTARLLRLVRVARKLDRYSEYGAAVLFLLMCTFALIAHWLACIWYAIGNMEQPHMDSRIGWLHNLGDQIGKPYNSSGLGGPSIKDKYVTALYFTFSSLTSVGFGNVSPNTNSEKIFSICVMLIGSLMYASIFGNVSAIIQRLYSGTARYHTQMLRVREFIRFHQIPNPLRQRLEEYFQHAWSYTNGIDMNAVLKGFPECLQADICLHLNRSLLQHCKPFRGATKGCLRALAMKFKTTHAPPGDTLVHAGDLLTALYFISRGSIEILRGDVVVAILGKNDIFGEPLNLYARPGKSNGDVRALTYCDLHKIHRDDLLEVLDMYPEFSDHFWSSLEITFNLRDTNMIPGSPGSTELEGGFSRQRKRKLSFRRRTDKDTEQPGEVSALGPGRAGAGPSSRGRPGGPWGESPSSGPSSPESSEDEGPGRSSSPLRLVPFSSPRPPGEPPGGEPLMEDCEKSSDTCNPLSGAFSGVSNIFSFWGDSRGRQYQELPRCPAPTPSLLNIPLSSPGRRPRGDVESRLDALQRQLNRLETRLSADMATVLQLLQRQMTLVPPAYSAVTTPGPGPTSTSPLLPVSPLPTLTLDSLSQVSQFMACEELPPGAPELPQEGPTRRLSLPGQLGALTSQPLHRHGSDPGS
# Chain of Cytochrome P450 1A2 (Homo sapiens) (P05177 whole entry, looked up): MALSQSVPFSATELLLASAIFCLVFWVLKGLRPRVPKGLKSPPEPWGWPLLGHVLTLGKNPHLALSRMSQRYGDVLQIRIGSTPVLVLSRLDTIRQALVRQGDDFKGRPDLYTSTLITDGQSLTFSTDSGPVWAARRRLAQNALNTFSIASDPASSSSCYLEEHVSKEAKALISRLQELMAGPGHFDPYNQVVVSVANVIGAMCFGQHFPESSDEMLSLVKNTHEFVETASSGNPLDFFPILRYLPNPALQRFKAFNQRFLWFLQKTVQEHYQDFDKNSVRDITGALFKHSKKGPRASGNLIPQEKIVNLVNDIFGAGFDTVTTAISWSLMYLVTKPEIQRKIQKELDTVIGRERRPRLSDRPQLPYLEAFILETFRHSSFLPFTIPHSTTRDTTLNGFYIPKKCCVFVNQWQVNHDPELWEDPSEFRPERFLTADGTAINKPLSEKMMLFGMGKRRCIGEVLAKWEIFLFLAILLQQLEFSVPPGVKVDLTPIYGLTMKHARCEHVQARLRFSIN
smiles,measurement,setting,value
CCN1CCN(c2cc(-c3ccc(F)cc3)c3c(n2)CCCCCC3)CC1,Potency,[1],4.65 µM (active)
C/C=C/CO,Potency,[1],inactive
O=C1OC(=O)c2ccc3c4c(ccc1c24)C(=O)OC3=O,Potency,[2],inactive
same,Potency,[1],inactive
same,Potency,[3],inactive
O=C(c1ccccc1)c1cc(Cl)ccc1O,Potency,[2],12 µM (active)
same,Potency,[3],inactive
CCCCCCC(C)Nc1ccc(Nc2ccccc2)cc1 (stereo not given),Potency,[2],22.4 µM (active)
same,Potency,[3],35.6 µM (active)
Clc1ccc(C(Cn2ccnc2)OCc2c(Cl)cccc2Cl)c(Cl)c1 (stereo not given),Potency,[1],7.56 µM (active)
c1cc(OCC2CO2)cc(OCC2CO2)c1 (stereo not given),Potency,[1],inactive
CCCN(CCc1cccs1)[C@H]1CCc2c(O)cccc2C1,Potency,[1],3.01 µM (active)
CCCCC(CC)COC(=O)c1ccc(O)cc1 (stereo not given),Potency,[2],31.6 µM (active) and 35.6 µM (active)
same,Potency,[3],70.7 µM (active)
CCCCN(CCCC)CCC(O)c1cc2c(Cl)cc(Cl)cc2c2cc(C(F)(F)F)ccc12 (stereo not given),Potency,[1],1.07 µM (active)
Cc1ccc(CCn2c3c(c4cc(Cl)ccc42)CN(C)CC3)cn1,Potency,[1],12 µM (active)
CCc1ccc(O)c(C(C)(C)C)c1,Potency,[2],35.6 µM (active)
same,Potency,[3],inactive
CC(C)(c1cc(Br)c(OCCO)c(Br)c1)c1cc(Br)c(OCCO)c(Br)c1,Potency,[2],27.6 µM (active)
same,Potency,[3],49.2 µM (active)
CN1CN(C)CN(C)C1,Potency,[2],inactive
same,Potency,[1],inactive
same,Potency,[3],inactive
CCCCCCCCCCCCCCCCCO,"activity change, negative = inhibition",[2],6.84% [at 23.6 µM]
same,"activity change, negative = inhibition",[1],5.95% [at 15.8 µM]
same,"activity change, negative = inhibition",[3],7.87% [at 23.6 µM]
Cc1cn[nH]c1,Potency,[1],inactive
N[C@@H](CSSC[C@H](N)C(=O)O)C(=O)O,"activity change, negative = inhibition",[2],-15.1% [at 0.435 µM]
same,"activity change, negative = inhibition",[1],-0.819% [at 0.29 µM]
same,"activity change, negative = inhibition",[3],5.27% [at 0.435 µM]
